SMILES strings stand for the structures. The campaign covered roughly 48,000 compounds. About 13,000 (27%) showed an effect of 50% or more. Some of the results follow.

Here are results for 100 compounds from ChEMBL document CHEMBL3988442, “University of Dundee, Small-Polar-MMV Screening Library” (2021).

The test has as its system Wolbachia pipientis. The test is described as follows: Anti-Wolbachia Cell-Based Screen. Type of test: functional. Set-up: scale not given: in the data most compounds retested in dose-response had high values. The note with it: 5 µM.
For the compound `COCCN1CCC2(CCCN(C(=O)c3cncn3C)C2)CC1.O=C(O)C(F)(F)F`, the “Percent Effect” value turned out to be -17.89%.
The figure for `Cc1nn(C)c(C)c1C(=O)N1CCN(c2ccncc2Cl)CC1` is 86.38%.
Consider `CC(C)n1cnc2c1C(C(=O)NCCO)N(Cc1ccccc1)CC2.O=C(O)C(F)(F)F` (stereo not given), for which the “Percent Effect” value was determined as 2.168%.
Turning to `Cc1cccc(N(C)Cc2nc3c(cnn3C)c(=O)[nH]2)c1C`, the “Percent Effect” value is reported as -8.766%.
As to `CN(Cc1ccc2nonc2c1)C(=O)CCc1cc2n(n1)CCCNC2`, the “Percent Effect” value is recorded as -9.744%.
In the case of `CC(c1nc(C2CC2)no1)N1CCN(Cc2ccccc2)CC1` (stereo not given), the “Percent Effect” value is on record as 7.857%.
As for `O=C(NCCNS(=O)(=O)c1cccc(Cl)c1)C1CCCO1` (stereo not given), the “Percent Effect” value came to -1.895%.
In the case of `CCOc1ccc(SCCS(=O)(=O)CC)cc1`, the “Percent Effect” value turned out to be 102.3%.
Regarding `O=C(c1ccccc1F)N1CCN(CCCn2cncn2)CC1`, the “Percent Effect” value was -12.58%.
The figure for `CCc1ccc(CN2CCc3[nH]nc(C(=O)N4CCNC(=O)C4)c3C2)o1` is -23.7%; for `Cn1nnnc1SCCNC(=O)C1CCN(C(=O)C2CC2)CC1` it is 0.3316%; for `COCCN(CCOC)C(=O)c1ccn(-c2ccccc2Cl)n1` it is 2.098%.
For the compound `CCCn1cc(C(=O)N[C@H]2CC[C@H](n3cnnc3)CC2)c(C)n1`, the “Percent Effect” value is on record as -5.85%.
The result for `Cc1cnn(CCNCc2nc(-c3ccsc3)oc2C)c1` reads -10.22%.
With `COCCN1CCC(NCc2ccc(Cl)cc2)C1` (stereo not given), the “Percent Effect” value is reported as 79.9%.
The figure for `CC(=O)N1CCC2(CCN(C(=O)c3ccc(Cl)c(C(F)(F)F)c3)CC2)C1` is -5.245%.
Turning to `CC(C)(C)OC(=O)N1CCC(NCc2cnn(C(C)(C)C)c2)CC1`, the “Percent Effect” value is recorded as -19.8%.
On to `OCC1(CNC2CCc3cc4c(cc32)OCCO4)CC1` (stereo not given), for which the “Percent Effect” value is given as -8.17%.
As to `Cc1ccc(C)c(OC2CCN(C(=O)CNc3ccccc3Cl)CC2)c1`, the “Percent Effect” value worked out at 209.6%.
Turning to `CCS(=O)(=O)N1CCC2(CCN(Cc3nccs3)CC2)CC1.O=C(O)C(F)(F)F`, the “Percent Effect” value is 12.02%.
`O=C(c1csc(-c2ncccn2)n1)N1CCCC1Cn1cccn1` (stereo not given): the “Percent Effect” value came out at 100.9%.
The figure for `O=C(NCCn1cccc1)C(c1cccnc1)N1CCCC1` (stereo not given) is 4.567%; for `NC(=O)c1ccc(N2CCN(Cc3ccc(F)cc3Cl)CC2)nn1` it is 4.526%.
Consider `CCC(NC(=O)c1cc(CC(C)C)nn1C)c1cc(C)ccn1` (stereo not given), for which the “Percent Effect” value is listed as 6.008%.
Consider `N[C@H]1CN(S(=O)(=O)c2ccccc2)C[C@@H]1C1CC1`, for which the “Percent Effect” value is -7.486%.
For `CNC(=O)[C@H]1C[C@@H]2CN(Cc3cccc(C)c3)C[C@H]1O2.O=C(O)C(F)(F)F`, the “Percent Effect” value is given as 116.6%.
`C[C@H](NC(=O)OC(C)(C)C)c1nnc(S(=O)(=O)Cc2cccc(F)c2)o1`: the “Percent Effect” value worked out at 143.7%.
For `CCC(Nc1ncccn1)c1cccnc1` (stereo not given), the “Percent Effect” value is reported as 8.55%.
The result for `CO[C@@H]1CCN(c2nnc(C)s2)C[C@@H]1Cc1cccc(C)c1.O=C(O)C(F)(F)F` reads 98.33%; that for `CN(CCN1CCN(c2ccccc2)CC1)C(=O)Nc1ccncc1`, -6.47%; that for `CN1CC2(CCN(C(=O)C3CCC3)CC2)COc2ccccc2S1(=O)=O`, 97.81%.
For `CCOc1ccc(C#N)cc1NCC(=O)Nc1cc(C)no1`, the “Percent Effect” value is listed as 4.952%.
Turning to `CO[C@@H]1CCN(Cc2nccs2)C[C@@H]1Cc1cccc(C)c1.O=C(O)C(F)(F)F`, the “Percent Effect” value is -16.54%.
For `COC(=O)CN1CC(c2nc(Cc3ccccc3)no2)C1.O=C(O)C(=O)O`, the “Percent Effect” value was -2.345%.
In the case of `CC(NS(N)(=O)=O)c1ccc(OCc2ccc(F)cc2)cc1` (stereo not given), the “Percent Effect” value turned out to be 111.6%.
Consider `Cn1ccc(C(=O)N2CCCN(CCCc3ccccc3)CC2)cc1=O`, for which the “Percent Effect” value is given as 5.22%.
In the case of `NC(=O)CN1CCC(C(=O)NCc2ccc3nonc3c2)CC1`, the “Percent Effect” value was -14.82%.
As for `Cc1ccc(CN2CCCn3c(nc(CN4CCCC4)cc3=O)C2)s1.O=C(O)C(F)(F)F.O=C(O)C(F)(F)F`, the “Percent Effect” value is -4.249%.
For `O=C1CN(C(=O)c2ccc(F)cc2)CC(O)CN1Cc1cccs1` (stereo not given), the “Percent Effect” value is reported as 106.9%.
With `Cc1ccc(S(=O)(=O)NCC(C)C#N)cc1Br` (stereo not given), the “Percent Effect” value is on record as -32.7%.
For the compound `Cc1nc(C)c(S(=O)(=O)NC(=O)c2ccoc2)s1`, the “Percent Effect” value was 99%.
Consider `COc1ccccc1C(O)CNC(=O)NCc1cccnc1OC` (stereo not given), for which the “Percent Effect” value was -5.086%.
For `Cn1ncc2c(=O)[nH]c(CN(Cc3cccc(F)c3)C3CC3)nc21`, the “Percent Effect” value was 7.175%.
On to `O=C(O)c1c(Cl)ncn1-c1ccccc1`, for which the “Percent Effect” value came to 76.14%.
On to `Cc1cccc(C)c1OC1CN(Cc2cnc(-c3ccco3)nc2)C1`, for which the “Percent Effect” value is on record as -6.327%.
With `CN(C)C(=O)c1ccc(CNc2c(Cl)cccc2C#N)cc1`, the “Percent Effect” value amounted to -8.933%.
The result for `CNS(=O)(=O)c1cccc(CNc2ccc(C(F)(F)F)nn2)c1` reads 12.46%.
The figure for `CCc1cc(O)nc(C2CCCN2C(=O)c2cccnc2)n1` (stereo not given) is -9.162%; for `COc1ccc(-c2cc(C3CCCNC3)ccn2)cc1.Cl` (stereo not given) it is 198.3%; for `CCOc1ncccc1C(=O)N(C)C1CCN(c2ccccn2)CC1` it is 144.5%.
On to `CSCC(C)(O)CNC(=O)c1cc(F)ccc1Br` (stereo not given), for which the “Percent Effect” value worked out at -2.784%.
On to `CNc1nc(C(=O)N2C[C@H]3CC[C@@H]2CN(S(C)(=O)=O)C3)cs1`, for which the “Percent Effect” value is reported as -0.32%.
As to `CC(C)NC(=O)N1CCCC2(CC(C(=O)Nc3ccccc3)=NO2)C1` (stereo not given), the “Percent Effect” value was 111.3%.
For the compound `O=C(Cc1ccccc1F)N1CCC[C@@H]1Cn1c(=O)oc2ccccc21`, the “Percent Effect” value is 111.4%.
For `CCc1ccc(C(=O)N2CCC3(CCC(=O)N(CCN(C)C)C3)CC2)[nH]1`, the “Percent Effect” value is recorded as -7.538%.
For `CCn1cc(CN2CCCN(C(=O)c3ccoc3)CC2)cn1`, the “Percent Effect” value came to 93.78%.
In the case of `CCOCC1CC2(CCN(C(=O)C3CC=CC3)CC2)CO1` (stereo not given), the “Percent Effect” value is -13.65%.
Turning to `Cc1nc(-c2ccccc2)sc1C(=O)N(C1CC1)C1CC(=O)NC1=O` (stereo not given), the “Percent Effect” value was determined as -7.701%.
The result for `CSc1ncccc1C(=O)N1CCC2(CC1)OCCCC2O` (stereo not given) reads -4.189%; that for `O=S1(=O)COCCN1Cc1ccc(Cl)c(F)c1`, -18.76%.
`CNC(=O)[C@@H]1C[C@@H]2CCN(Cc3ccoc3)C[C@H]2O1`: the “Percent Effect” value came out at 103.1%.
For the compound `CN(CC1CC1)S(=O)(=O)c1ccc(C(F)(F)F)cc1C#N`, the “Percent Effect” value amounted to -1.577%.
Regarding `COCCOc1ccc(Cl)c(C(=O)N2CCN(CCO)CC2)n1`, the “Percent Effect” value is 97.38%.
`CCc1cc(C(=O)N2CCCC2c2nc(C)c(CC)c(O)n2)on1` (stereo not given): the “Percent Effect” value was 110.9%.
As for `O=C(NCc1nnc2n1CCC2)N(Cc1ccco1)C1CC1`, the “Percent Effect” value was determined as 0.3443%.
The result for `CCCn1nccc1C(=O)N1CCN(C(=O)C2CC2)[C@@H]2CS(=O)(=O)C[C@@H]21` reads 17.33%; that for `CCn1c(CN(C)C(=O)c2ccc(O)nc2)nc2ccccc21`, -29.68%.
Regarding `CC(C)N1CCCC(C(=O)N2CCN(c3cccc(C(=O)O)c3)CC2)C1` (stereo not given), the “Percent Effect” value is 107.1%.
Consider `Cc1nccn1CCC1CCCCN1Cc1ccc(O)cc1Cl` (stereo not given), for which the “Percent Effect” value is recorded as -13.87%.
On to `CC(=O)NCc1cc(-c2cccs2)n(C2CCCC2)n1`, for which the “Percent Effect” value is 97.9%.
Consider `Cc1nc[nH]c1CNC1CC(=O)N(CCc2cccc(Cl)c2)C1` (stereo not given), for which the “Percent Effect” value is on record as 94.18%.
As for `Cc1ccc(-c2cnc(CCC(=O)NCCN3CCOCC3)o2)cc1C`, the “Percent Effect” value is 7.661%.
The result for `Cc1cccc(CN2C[C@@H](CN3CCCN(C)CC3)C[C@H](CO)C2)n1` reads -14.48%.
With `CN(C)[C@@H]1CO[C@H](CNC(=O)Nc2ccccc2)[C@H]1O`, the “Percent Effect” value is given as -15.17%.
In the case of `COCCN(Cc1ccco1)Cc1nc(-c2ccccc2C)no1`, the “Percent Effect” value worked out at -8.039%.
Take `CN(C)c1cc(C(=O)NCC2(c3ccc(F)cc3)CC2)ccn1`: the “Percent Effect” value came to -8.141%.
As for `COC(=O)c1ccoc1CN(C)CC(=O)NC1CC1`, the “Percent Effect” value came to 113.9%.
The figure for `COc1c(C2CCCN2C(=O)c2ccnc(N(C)C)c2)c(C)nn1C` (stereo not given) is 3.661%; for `COCc1nc2n(n1)CCCC2Nc1nc(C(C)C)ns1` (stereo not given) it is -13.74%.
For the compound `CC(C)N1CC(C(=O)NCc2ccnc(-n3cccn3)c2)CC1=O` (stereo not given), the “Percent Effect” value is on record as -4.025%.
As for `CCn1ncnc1C(C)Nc1cc(C2CCNCC2)nc(C)n1` (stereo not given), the “Percent Effect” value is on record as 90.92%.
The result for `CCNC(=O)N[C@H]1C[C@@H](Cc2cc(CN3CCCCC3)on2)C1(C)C` reads 1.239%; that for `Cc1cnn(CC2CCCN2C(=O)c2nccc3ccccc23)c1` (stereo not given), -8.549%.
Turning to `CN(C)CC(=O)N1CCC2(CC1)CN(Cc1cccnc1)C(=O)CO2`, the “Percent Effect” value came to 109.2%.
The figure for `COCC1CN(Cc2csc(C)n2)Cc2nccn2C1.O=C(O)C(F)(F)F` (stereo not given) is -4.637%; for `Cc1ccc(N(CCC#N)C(=O)CN2CCCC2c2cccs2)cc1` (stereo not given) it is -26.13%.
As for `Clc1ccccc1C1(c2ccnc(-c3ccncc3)n2)CCNCC1`, the “Percent Effect” value was -9.027%.
On to `CCOCCOc1ccccc1C(=O)N1CCCC(c2ncc[nH]2)C1` (stereo not given), for which the “Percent Effect” value is reported as -24.68%.
The figure for `CCN(CCO)C(=O)Nc1ccc(OCCOC)nc1` is 0.2723%.
Turning to `Cc1nc(N)ncc1C(=O)N1CCCC(CCc2ccc(F)c(F)c2)C1` (stereo not given), the “Percent Effect” value turned out to be 95.78%.
As for `CCc1nc(CN(C)C2CCN(CCS(C)(=O)=O)C2)no1` (stereo not given), the “Percent Effect” value was 2.202%.
On to `CN(C)C(=O)CNC(=O)CCn1ncc2c(Cl)cccc21`, for which the “Percent Effect” value came out at 7.628%.
Take `CC(=O)N1CCO[C@@H]2CN(S(=O)(=O)c3ccc(C)cc3)CC[C@@H]2C1`: the “Percent Effect” value turned out to be 106.7%.
For the compound `O=C(NCc1nn(-c2ccccc2)c2c1CCC2)N1CCSCC1`, the “Percent Effect” value was 9.143%.
The result for `COc1ccc2c(c1)nc1n2[C@@H](CNCc2nccs2)COC1` reads 4.423%; that for `CC1(c2ccccc2)CCCN(Cc2nnc(-c3cccnc3)o2)C1` (stereo not given), -17.9%.
As to `CC(C)c1ncc(C(=O)N2CCOCC2CC(=O)c2ccco2)s1` (stereo not given), the “Percent Effect” value is given as 131.2%.
Consider `Cc1noc(C)c1CN1CCOC2(CCCN(c3ccccn3)C2)C1` (stereo not given), for which the “Percent Effect” value is given as -3.1%.
Take `Cc1ccc(C)c(CC(=O)NC2CCC(N3C(=O)CCC3=O)CC2)c1` (stereo not given): the “Percent Effect” value is given as 6.752%.
The result for `Cn1cc(C(=O)NCc2cn3c(n2)CN(Cc2ccccn2)CC3)cn1.O=C(O)C(F)(F)F.O=C(O)C(F)(F)F` reads 1.361%.
